Reference: PubChem BioAssay AID1159580 (chemical genetic matrix, 2015)
Screen size: about 5,500 compounds; about 2,000 (36%) were called active. About 18% were inconclusive and are not listed. No stated cut-off is given here; in the data, active means normalized growth mostly below about 0.91 (no sharp cut-off); inconclusive means no clear call, values can overlap the other calls; inactive means mostly above about 0.92. This is one part of the list.

Test: chemical genetic growth profiling, strain panel (AID 1159580);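 further: tested at 20 µM; growth read once vehicle control cultures reached saturation at 30 °C; 1 = growth at the plate median or of vehicle wells; lower values mean less growth of the strain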
Conditions: S. cerevisiae deletion strains, growth OD

Measured: normalized growth

Cc1ccc(/C=C2\CCc3ccccc3C2=O)o1
active: locus YAL013W, strain DEP1, hits give low values 0.451 | locus YBR229C, strain ROT2, hits give low values 0.43 | locus YDL101C, strain DUN1, hits give low values 0.472 | locus YDL134C, strain PPH21, hits give low values 0.381 | locus YDR150W, strain NUM1, hits give low values 0.563 | locus YEL061C, strain CIN8, hits give low values 0.531 | locus YGR078C, strain PAC10, hits give low values 0.794 | locus YHR030C, strain SLT2, hits give low values 0.126 | locus YHR087W, strain rtc3, hits give low values 0.528 | locus YJR043C, strain POL32, hits give low values 0.421 | locus YJR075W, strain HOC1, hits give low values 0.676 | locus YLR039C, strain RIC1, hits give low values 0.275 | locus YLR058C, strain SHM2 (second series), hits give low values 0.934 | locus YLR085C, strain ARP6, hits give low values 0.208 | locus YLR262C, strain YPT6, hits give low values 0.354 | locus YML094W, strain GIM5, hits give low values 0.347 | locus YMR219W, strain ESC1, hits give low values 0.765 | locus YMR263W, strain SAP30, hits give low values 0.464 | locus YNL153C, strain GIM3, hits give low values 0.459 | locus YNL298W, strain CLA4 (second series), hits give low values 0.315 | locus YNL322C, strain KRE1, hits give low values 0.755 | locus YNR030W, strain Alg12, hits give low values 0.205 | locus YPL055C, strain LGE1, hits give low values 0.263 | locus YPL241C, strain CIN2, hits give low values 0.224 | locus YPR135W, strain CTF4, hits give low values 0.264
